Inhibition data for 31 molecules are collected here from ChEMBL document CHEMBL1961873, “Compounds: GSK PKIS; Assays: Nanosyn kinase panel” (2012).

The structures appear in SMILES notation. “And” between values parts separate entries of the source, which are not always exact repeats. Equal entries are not always repeated.

This test deals with Platelet-derived growth factor receptor alpha (Homo sapiens), P16234 [T674I]. As to conditions: at 1 µM.
Sequence of Platelet-derived growth factor receptor alpha (Homo sapiens), P16234 [T674I] (P16234 whole entry T674I): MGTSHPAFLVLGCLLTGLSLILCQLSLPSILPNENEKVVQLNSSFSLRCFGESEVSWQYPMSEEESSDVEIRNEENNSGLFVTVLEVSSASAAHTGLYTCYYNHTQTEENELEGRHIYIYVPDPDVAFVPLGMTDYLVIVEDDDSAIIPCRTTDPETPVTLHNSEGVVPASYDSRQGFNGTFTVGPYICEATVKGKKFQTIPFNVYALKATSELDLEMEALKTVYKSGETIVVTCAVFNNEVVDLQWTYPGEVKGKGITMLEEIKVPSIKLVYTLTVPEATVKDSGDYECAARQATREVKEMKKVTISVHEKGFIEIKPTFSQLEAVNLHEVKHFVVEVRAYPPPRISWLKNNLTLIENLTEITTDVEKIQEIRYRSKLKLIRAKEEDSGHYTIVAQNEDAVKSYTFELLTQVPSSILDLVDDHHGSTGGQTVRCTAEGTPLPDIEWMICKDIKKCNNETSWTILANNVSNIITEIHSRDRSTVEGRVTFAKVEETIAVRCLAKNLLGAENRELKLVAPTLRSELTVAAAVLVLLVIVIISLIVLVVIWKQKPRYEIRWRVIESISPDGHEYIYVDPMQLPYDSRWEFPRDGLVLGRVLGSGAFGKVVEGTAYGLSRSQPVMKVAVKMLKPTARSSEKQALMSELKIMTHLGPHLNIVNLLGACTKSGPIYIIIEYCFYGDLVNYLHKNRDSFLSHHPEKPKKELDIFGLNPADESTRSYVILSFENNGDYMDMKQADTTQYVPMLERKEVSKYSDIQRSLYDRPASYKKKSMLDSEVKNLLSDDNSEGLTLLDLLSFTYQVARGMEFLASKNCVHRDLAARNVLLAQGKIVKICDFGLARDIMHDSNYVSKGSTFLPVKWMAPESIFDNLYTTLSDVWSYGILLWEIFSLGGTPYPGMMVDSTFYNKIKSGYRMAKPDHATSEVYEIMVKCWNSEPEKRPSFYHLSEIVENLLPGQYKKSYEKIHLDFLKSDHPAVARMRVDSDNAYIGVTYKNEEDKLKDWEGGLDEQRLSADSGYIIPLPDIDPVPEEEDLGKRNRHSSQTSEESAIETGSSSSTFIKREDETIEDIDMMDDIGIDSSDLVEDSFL
Regarding `COc1ccc(Nc2ncc(-c3ccccc3)o2)cc1OC`, the inhibition stood at 94.4%.

`CCS(=O)(=O)c1ccc(OC)c(Nc2ncc(-c3cccc(C(C)=O)c3)o2)c1`: the inhibition stood at 8.46%.

`CS(=O)(=O)Nc1ccc(-c2ccc3c(NC(=O)C4CC4)n[nH]c3c2)cc1` gave an inhibition of 4.09%.

Take `CS(=O)(=O)CCNCc1ccoc1-c1ccc2ncnc(Nc3ccc(OCc4ccccc4)cc3)c2c1`: the inhibition came to 8.96%.

`NS(=O)(=O)c1ccc(N/N=C2\C(=O)Nc3ccc(C(=O)NCc4ccncc4)cc32)cc1` showed an inhibition of 16.9%.

On to `CN1CCC(C(=O)Nc2n[nH]c3nc(-c4ccc(O)cc4)c(Br)cc23)CC1`, for which the inhibition was 9.37% and 7.73%.

In the case of `CN1CCN(Cc2ccc(-c3cc4ncnc(Nc5ccc(OCc6cccc(F)c6)c(Cl)c5)c4s3)o2)CC1`, the inhibition was 13.9% and 20%.

With `COc1cc2c(cc1Nc1nc(Nc3cccc(F)c3C(N)=O)c3cc[nH]c3n1)N(C(=O)CN1CCN(C(C)C)CC1)CC2`, the inhibition was found to be 2.59%.

`COc1cccc(-n2ncc3c(N/N=C/c4ccc(C(=O)NCCN(C)C)cc4)ncnc32)c1`: the inhibition was determined as 78.5%.

Regarding `CN(c1ccc(NC(=O)NCCN2CCOCC2)cc1)c1ccnc(Nc2ccc(CS(C)(=O)=O)cc2)n1`, the inhibition was 95%.

With `Cc1nnc(-c2cccc(-c3ccc(C(=O)NCC4CC4)cc3)c2)o1`, the inhibition was 11.6%.

For the molecule `Cc1cc(O)cc(C)c1/C=C/c1cncc(C(N)=O)c1`, the inhibition was found to be 4.33%.

Molecule `FC(F)(F)CNc1nccc(-c2cnn3ncccc23)n1` gave an inhibition of 4.54%.

`NC(=O)c1ccc2c(-c3ccnc(NCCCO)n3)c(-c3ccc(F)cc3)nn2c1`: the inhibition amounted to 6.59%.

`COc1ccc2ncn(-c3cc(O[C@H](C)c4ccccc4C(F)(F)F)c(C(N)=O)s3)c2c1` yielded an inhibition of 9.23%.

With `COc1cc(Nc2ncc(-c3ccccc3)o2)cc(OC)c1`, the inhibition was 76.4%.

Molecule `Fc1ccc(Nc2nccc(-c3c(-c4ccc(C(F)(F)F)cc4)nn4ncccc34)n2)cc1F` had an inhibition of 6.66%.

Regarding `COc1cc(N2CCN(C(C)C)CC2)ccc1Nc1nc(Nc2cccc(F)c2C(=O)O)c2cc[nH]c2n1`, the inhibition was determined as 8.84%.

The molecule `CC1(C)CC(n2cnc(-c3ccc(F)cc3)c2-c2ccnc(N)n2)CC(C)(C)N1` had an inhibition of 4.71%.

Molecule `COc1cccc(Nc2nccc(-c3cnn4ncccc34)n2)c1` showed an inhibition of 80.7%.

With `COc1ccc(-c2nn3ncccc3c2-c2ccnc(Nc3ccc(F)c(F)c3)n2)cc1`, the inhibition was determined as 11.2%.

On to `CNC(=O)c1cncc(/C=C/c2ccccc2C)c1`, for which the inhibition stood at 5.69%.

In turn, `Cn1c(-c2nonc2N)nc2cnccc21` gave an inhibition of 6.95%.

Turning to `Nc1ncnc2occ(-c3ccc(NC(=O)Nc4cc(C(F)(F)F)ccc4F)cc3)c12`, the inhibition was 97.9% and 83%.

In the case of `CCOc1ccc2c(-c3ccnc(Nc4cc(OC)cc(C(F)(F)F)c4)n3)cnn2n1`, the inhibition is 8.05%.

Turning to `O=C1Nc2ccccc2/C1=C1\CCc2cc(O)ccc21`, the inhibition was determined as 97.7%.

With `O=C(O[C@H]1CN[C@H](C#Cc2cc3ncnc(Nc4ccc5c(ccn5Cc5cc(F)ccc5F)c4)c3s2)C1)N1CCOCC1`, the inhibition is 6.54%.

In the case of `CS(=O)(=O)CCNCc1ccc(-c2ccc3ncnc(Nc4ccc(OCc5cccc(C(F)(F)F)c5)cc4)c3c2)o1`, the inhibition was 12.3%.

Regarding `N#Cc1cccc(Nc2ncc(-c3ccccc3)o2)c1`, the inhibition turned out to be 36.3%.

On to `N#Cc1ccc2c(-c3ccnc(NC4CC4)n3)c(-c3ccc(F)cc3)nn2c1`, for which the inhibition came to 6.15%.

In turn, `CNC(=O)c1sc(-n2cnc3cc(OC)c(OC)cc32)cc1OCc1ccccc1C(F)(F)F` registered an inhibition of 9.43%.
